According to PubChem BioAssay AID720492 (Broad Institute, 2013):
Activity calls are given as the source filed them.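 The calls were made as follows: active = unnormalized dose curve rising to cross level 40 at or below the top tested dose; inconclusive = flat fit at moderately raised activity, or poor fit; inactive = the rest.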

Test: miR-27b level by RT-PCR, dose response, miR-122 / miR-27b project, Huh7 cells, cherry-pick, activator set (AID 720492)
Conditions: Huh7 miR-27b levels, qRT-PCR, 48 h; series mostly up to 35 µM

outcome, inactive:
COc1cccc(C(=O)Nc2ccc3c(c2)C(=O)N(C)C[C@@H](OC)[C@@H](C)CN[C@@H](C)CO3)c1, C/C=C/c1cnc2c(c1)C(=O)N([C@@H](C)CO)C[C@H](C)[C@H](CN(C)S(=O)(=O)c1ccc(OC)cc1)O2, C[C@H](CO)N1C[C@H](C)[C@H](CN(C)C(=O)C2CCOCC2)Oc2cc(C#Cc3ccncc3)ccc2S1(=O)=O, C[C@H]1CN([C@@H](C)CO)C(=O)c2cc(-c3ccc(C#N)cc3)cnc2O[C@H]1CN(C)C(=O)c1ccccc1, CO[C@@H]1CN(C)C(=O)c2cc(NC(=O)c3ccc4c(c3)OCO4)ccc2OC[C@H](C)NC[C@@H]1C, CO[C@@H]1CN(C)C(=O)c2cc(NC(=O)c3cccc(Oc4ccccc4)c3)ccc2OC[C@H](C)NC[C@@H]1C, CN1C(=O)c2cc(NC(=O)c3cccc(F)c3)ccc2OC[C@@H]2O[C@H](CC(=O)O)CC[C@H]21, C[C@@H]1CN([C@@H](C)CO)S(=O)(=O)c2ccc(C#Cc3ccncc3)cc2O[C@H]1CN(C)C(=O)C1CCOCC1, CN1C(=O)c2cc(NC(=O)c3cccc(F)c3)ccc2OC[C@@H]2O[C@@H](CC(=O)O)CC[C@@H]21, COCC(=O)N(C)C[C@@H]1Oc2ncc(-c3ccc(C#N)cc3)cc2C(=O)N([C@@H](C)CO)C[C@@H]1C, C[C@@H]1CN([C@H](C)CO)S(=O)(=O)c2ccc(/C=C/c3ccccc3)cc2O[C@@H]1CN(C)C(=O)c1cccnc1, C[C@H](CO)N1C[C@H](C)[C@@H](CN(C)C(=O)C2CCOCC2)Oc2cc(C#Cc3ccncc3)ccc2S1(=O)=O, COCC(=O)N(C)C[C@H]1Oc2cc(C#Cc3cccnc3)ccc2S(=O)(=O)N([C@H](C)CO)C[C@H]1C, C[C@H]1CN([C@@H](C)CO)C(=O)c2cc(-c3ccc(C#N)cc3)cnc2O[C@H]1CN(C)Cc1cncnc1, COCC(=O)N(C)C[C@H]1Oc2cc(-c3ccccc3F)ccc2S(=O)(=O)N([C@@H](C)CO)C[C@H]1C, CCCC#Cc1ccc2c(c1)O[C@H](CN(C)C(=O)c1ccncc1)[C@H](C)CN([C@@H](C)CO)S2(=O)=O, C[C@@H]1CN([C@H](C)CO)S(=O)(=O)c2ccc(C#Cc3ccncc3)cc2O[C@H]1CN(C)C(=O)C1CCOCC1, C[C@H]1CN([C@@H](C)CO)C(=O)c2cc(-c3ccc(C#N)cc3)cnc2O[C@H]1CN(C)C(=O)Nc1ccc(C(F)(F)F)cc1, CNC[C@@H]1Oc2cc(C#CC3CCCCC3)ccc2S(=O)(=O)N([C@@H](C)CO)C[C@@H]1C, CN1C(=O)c2cc(NC(=O)c3cccc(F)c3)ccc2OC[C@H]2O[C@H](CC(=O)O)CC[C@@H]21, C[C@H]1CN([C@@H](C)CO)C(=O)c2cc(C#Cc3ccccc3F)cnc2O[C@H]1CN(C)C(=O)C1CCCCC1
